Assay results: PubChem BioAssay (NCATS)
Several values for one entry are separate records, joined by “and”; a condition that tells them apart may be missing. Identical values can stand only once. Inconclusive results are not listed. Where a call stands in place of a potency, no number is given. Activity calls are given as the source filed them. Unless noted, calls come from the whole dose curve; as a rule, active = well fitted curve in the direction sought with a large enough effect; inconclusive = small, poorly fitted or top-dose-only effect, or another doubt; inactive = no such curve, though single readings can be large; an effect the other way counts as inactive or inconclusive.

Columns and labels:
[1] = AP1 Signaling Pathway (AID 357; active = well fitted curve in either direction with a large enough effect, not every such curve was filed as active;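 note: ME-180 reporter cells stimulated with EGF at its EC50 level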)
In short: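 Cells are seeded overnight, exposed to compound titrations and an EC50 level of EGF for 5 hours at 37 °C, then loaded with CCF4 dye for 2.5 hours. Beta-lactamase activity under the AP-1 element is read as a blue/green ratio.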

[2] = NFAT Signaling Pathway (AID 444; active = well fitted curve in either direction with a large enough effect, not every such curve was filed as active;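 note: carbachol stimulus at about its EC50 of 1 µM final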); settings: Jurkat NFAT-bla M1, carbachol, beta-lactamase ratio, 5 h; at 17.2 µM (top of the series) unless noted
In short: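 Jurkat cells with NFAT-driven β-lactamase reporter and co-expressed M1 receptor, stimulated with carbachol (final 1 uM, ~EC50), compound titration, 5 h at 37 °C. CCF4 loaded 1 h at RT; 460/530 nm ratio gave %activity and AC50.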

[3] = Stat Signaling Pathway (AID 446; active = well fitted curve in either direction with a large enough effect, not every such curve was filed as active;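 note: ME-180 cervical cancer cells given 40 pM IL-6 alongside compound; SIE-controlled beta-lactamase reporter measured as 460/530 nm FRET emission ratio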)
In short: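 FRET read-out (405 nm excitation, 460/530 nm emission) of a beta-lactamase reporter under a STAT-inducible element in ME-180 cervical carcinoma cells. Cells with compound receive 40 pM IL-6 for 5 h. Values are normalised to AC90 stimulation and AC90 JAK-inhibitor controls.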

[4] = molecular target: Glucocorticoid receptor (Homo sapiens) (UniProt P04150); assay: GR-GFP Redistribution (AID 450;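 active = compounds whose dose series gives a full or clear partial fitted curve of increased nuclear translocation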; note: potency is the fitted concentration of half-maximal effect); settings: U2OS GR-GFP nuclear translocation, laser cytometry, 2 h
Chain of Glucocorticoid receptor (Homo sapiens) (P04150 whole entry, looked up, the tested form may be a part): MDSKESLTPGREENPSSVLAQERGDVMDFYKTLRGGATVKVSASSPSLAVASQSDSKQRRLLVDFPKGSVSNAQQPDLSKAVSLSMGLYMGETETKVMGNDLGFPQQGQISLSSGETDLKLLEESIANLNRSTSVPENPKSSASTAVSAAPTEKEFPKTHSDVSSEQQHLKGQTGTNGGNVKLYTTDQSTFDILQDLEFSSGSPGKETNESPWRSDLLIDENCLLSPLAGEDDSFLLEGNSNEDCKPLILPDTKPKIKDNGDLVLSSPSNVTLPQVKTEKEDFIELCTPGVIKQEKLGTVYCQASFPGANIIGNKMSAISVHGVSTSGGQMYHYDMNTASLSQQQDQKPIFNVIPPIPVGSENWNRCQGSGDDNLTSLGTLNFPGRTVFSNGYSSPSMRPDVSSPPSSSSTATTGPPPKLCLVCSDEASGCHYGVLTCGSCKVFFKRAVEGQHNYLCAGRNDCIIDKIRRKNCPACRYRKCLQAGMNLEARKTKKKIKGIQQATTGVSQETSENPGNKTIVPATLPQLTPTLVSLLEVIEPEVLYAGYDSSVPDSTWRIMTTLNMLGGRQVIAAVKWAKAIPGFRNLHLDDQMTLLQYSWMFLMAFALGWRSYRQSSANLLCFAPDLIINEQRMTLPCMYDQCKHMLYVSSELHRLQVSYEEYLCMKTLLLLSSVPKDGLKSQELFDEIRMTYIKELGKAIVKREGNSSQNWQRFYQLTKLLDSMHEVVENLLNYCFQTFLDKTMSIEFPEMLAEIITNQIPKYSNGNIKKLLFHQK

[5] = molecular target: Glucocorticoid receptor (Homo sapiens) (UniProt P04150); assay: GR-EFC Redistribution (AID 451; calls by dose curve; note: potency is the fitted concentration of half-maximal effect); settings: CHO-K1 GR-EFC translocation, beta-gal luminescence, 2 h
In short: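 CHO-K1 cells expressing nuclear EA and GR-ED fragments of b-gal; compounds titrated up to 46 uM final, 2 h at 37 C. GR nuclear translocation read as complemented b-gal luminescence after 1 h RT detection.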

[6] = molecular target: Mitogen-activated protein kinase 10 (Mus musculus) (UniProt Q61831); assay: JNK3 AlphaScreen Assay (AID 530; active = well fitted curve in either direction with a large enough effect, not every such curve was filed as active;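 note: kinase came from lysate of stimulated human HepG2 cells; signal reports phosphorylation of biotinylated GST-cJun 1-79 at Ser73 with 10 µM ATP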)
In short: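 Activity was read by AlphaScreen after JNK3-containing HepG2 lysate (cytokine pre-activated) phosphorylated biotinylated GST-cJun with 10 uM ATP at room temperature. Phospho-Ser73 cJun antibody with Protein-A acceptor beads provided detection.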

[7] = molecular target: 3',5'-cyclic-AMP phosphodiesterase 4B (Homo sapiens) (UniProt Q07343); assay: qHTS Assay for Inhibitors of PDE-IV (AID 607; active = well fitted activation curve with a large enough effect in the main read-out, with a control signal flat, not every such curve was filed as active)
Chain of 3',5'-cyclic-AMP phosphodiesterase 4B (Homo sapiens) (Q07343 whole entry, looked up): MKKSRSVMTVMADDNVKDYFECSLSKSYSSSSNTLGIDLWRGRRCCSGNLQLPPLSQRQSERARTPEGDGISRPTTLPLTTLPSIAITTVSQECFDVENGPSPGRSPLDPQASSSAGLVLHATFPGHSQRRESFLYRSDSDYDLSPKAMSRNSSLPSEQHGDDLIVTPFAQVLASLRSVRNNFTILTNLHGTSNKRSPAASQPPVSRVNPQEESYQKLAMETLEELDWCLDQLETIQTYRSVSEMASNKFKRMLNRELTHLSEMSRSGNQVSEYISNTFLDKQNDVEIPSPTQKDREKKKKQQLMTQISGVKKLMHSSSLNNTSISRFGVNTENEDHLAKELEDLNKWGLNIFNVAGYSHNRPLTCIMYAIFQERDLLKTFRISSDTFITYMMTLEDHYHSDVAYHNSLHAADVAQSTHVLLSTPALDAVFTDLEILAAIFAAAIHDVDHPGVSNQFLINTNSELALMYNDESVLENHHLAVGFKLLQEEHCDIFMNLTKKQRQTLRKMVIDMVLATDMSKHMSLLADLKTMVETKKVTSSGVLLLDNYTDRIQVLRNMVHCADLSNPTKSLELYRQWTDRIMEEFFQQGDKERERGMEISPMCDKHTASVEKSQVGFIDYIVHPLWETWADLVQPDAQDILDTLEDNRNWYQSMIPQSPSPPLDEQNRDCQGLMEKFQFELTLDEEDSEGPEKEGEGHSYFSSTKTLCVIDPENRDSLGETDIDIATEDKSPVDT
In short: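 Cell-based read-out of cAMP via a modified cyclic nucleotide-gated channel and membrane potential dye (535/590 nm) in HEK293 cells expressing PDE4 endogenously. Compounds tested up to 22.9 uM final; 100 uM RO 20-1724 reference.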

[8] = qHTS Assay for Lipid Storage Modulators (AID 1519; calls by dose curve); settings: Drosophila S3 cells, BODIPY lipid droplet/cell ratio, laser cytometry, cells loaded with oleic acid; for activity change, negative = inhibition: at 25.7 µM (top of the series)
In short: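 Cells seeded at 5,000 per well were treated with compounds over a concentration series and loaded with oleic acid (400 uM, as added). Lipid droplet fluorescence (488 nm excitation, 500-530 nm channel) was read by laser-scanning cytometry and normalized to 20 uM Triacsin C.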

[9] = molecular target: Ubiquitin carboxyl-terminal hydrolase 1 (Homo sapiens) (UniProt O94782); assay: Inhibitors of USP1/UAF1: Pilot qHTS (AID 504865);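 note: rhodamine fluorescence freed from ubiquitin-rhodamine substrate followed over time; top concentration of the series differs between compounds; nearly all actives have a fitted effect of over 35% in size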
Chain of Ubiquitin carboxyl-terminal hydrolase 1 (Homo sapiens) (O94782 whole entry, looked up): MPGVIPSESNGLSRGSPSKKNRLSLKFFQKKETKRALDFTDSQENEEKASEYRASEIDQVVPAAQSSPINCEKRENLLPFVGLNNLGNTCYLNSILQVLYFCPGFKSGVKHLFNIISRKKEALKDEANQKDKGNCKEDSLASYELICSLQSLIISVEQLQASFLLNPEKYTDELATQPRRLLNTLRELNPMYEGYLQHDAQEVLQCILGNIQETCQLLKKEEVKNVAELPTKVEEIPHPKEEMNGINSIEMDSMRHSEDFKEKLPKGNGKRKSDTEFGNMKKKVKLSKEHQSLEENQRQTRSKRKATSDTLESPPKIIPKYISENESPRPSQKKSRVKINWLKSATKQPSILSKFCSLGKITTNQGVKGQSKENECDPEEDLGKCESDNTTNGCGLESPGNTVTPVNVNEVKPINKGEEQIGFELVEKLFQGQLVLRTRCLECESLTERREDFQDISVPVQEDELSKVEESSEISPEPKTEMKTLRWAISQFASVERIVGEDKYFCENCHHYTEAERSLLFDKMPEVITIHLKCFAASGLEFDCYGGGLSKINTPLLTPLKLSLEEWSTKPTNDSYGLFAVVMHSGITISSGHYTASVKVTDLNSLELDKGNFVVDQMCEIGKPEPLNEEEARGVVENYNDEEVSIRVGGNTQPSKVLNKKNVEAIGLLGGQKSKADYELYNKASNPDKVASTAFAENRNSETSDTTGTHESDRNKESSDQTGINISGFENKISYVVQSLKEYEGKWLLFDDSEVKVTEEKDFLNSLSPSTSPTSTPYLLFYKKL
In short: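 Kinetic fluorescence assay: 1nM USP1/UAF1, 15 min compound preincubation, then 150nM Ub-Rho; 480/540 nm.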

[10] = molecular target: Luciferin 4-monooxygenase (Photinus pyralis) (UniProt P08659); assay: Biochemical firefly luciferase enzyme assay for NPC (AID 624030);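 note: purified P. pyralis luciferase at 10 nM with luciferin and ATP substrate; nearly all actives have a fitted effect of over 70% in size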
Chain of Luciferin 4-monooxygenase (Photinus pyralis) (P08659 whole entry, looked up): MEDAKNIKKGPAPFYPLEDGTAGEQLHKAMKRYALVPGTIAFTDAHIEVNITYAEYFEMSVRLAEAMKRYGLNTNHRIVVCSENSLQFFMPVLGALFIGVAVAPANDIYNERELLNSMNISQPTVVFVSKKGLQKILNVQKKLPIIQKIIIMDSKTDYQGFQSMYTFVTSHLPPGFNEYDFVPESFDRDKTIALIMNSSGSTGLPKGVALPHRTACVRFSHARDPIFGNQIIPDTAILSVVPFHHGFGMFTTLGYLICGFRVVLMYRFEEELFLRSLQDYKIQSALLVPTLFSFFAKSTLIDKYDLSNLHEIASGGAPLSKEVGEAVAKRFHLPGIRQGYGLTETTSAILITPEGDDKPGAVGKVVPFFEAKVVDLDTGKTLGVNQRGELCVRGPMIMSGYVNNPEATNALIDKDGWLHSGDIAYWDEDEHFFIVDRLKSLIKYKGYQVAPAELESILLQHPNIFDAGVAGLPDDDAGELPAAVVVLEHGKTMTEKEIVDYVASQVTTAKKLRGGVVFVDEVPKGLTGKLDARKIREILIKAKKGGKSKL
In short: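 Purified P. pyralis luciferase at 10 nM in 50 mM Tris Acetate (final), luminescence read within 5 minutes of enzyme addition to compounds. Activity normalised to PTC124 versus DMSO; concentration-response curves classed by r2, magnitude and activity.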

[11] = S16 Schwann cell viability assay (CellTiter-Glo assay) (AID 624031);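 note: native untransfected S16 rat Schwann cells; cellular ATP luminescence as a viability measure; nearly all actives have a fitted effect of over 70% in size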
In short: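 Parental S16 cells, 24 h compound, 37 °C. ATP-luminescence viability; DMSO = 0% activity, empty wells as reference; curves classified by fit quality and efficacy.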

[12] = qHTS profiling for inhibitors of Plasmodium falciparum proliferation (AID 504749); note: nearly all actives have a fitted effect of over 60% in size; settings: P. falciparum in erythrocytes, SYBR Green DNA, 72 h
In short: (§1)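 Each compound contacts P. falciparum-infected red blood cells for 72 h at 37 C; lysis buffer (Tris, EDTA, saponin, Triton X, SYBR Green I) is added and fluorescence measured next morning; values normalized to controls.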

[13] = system: C2A; assay: as above; settings: P. falciparum in erythrocytes, SYBR Green DNA, 72 h; series mostly up to 12.8 µM
In short: as §1

[14] = system: CP191; assay: as above; settings: P. falciparum in erythrocytes, SYBR Green DNA, 72 h; series mostly up to 12.8 µM
In short: as §1

[15] = system: CP247; assay: as above; settings: P. falciparum in erythrocytes, SYBR Green DNA, 72 h; series mostly up to 12.8 µM
In short: as §1

[16] = system: CP250; assay: as above; settings: P. falciparum in erythrocytes, SYBR Green DNA, 72 h; series mostly up to 12.8 µM
In short: as §1

[17] = system: CP256; assay: as above; settings: P. falciparum in erythrocytes, SYBR Green DNA, 72 h; series mostly up to 12.8 µM
In short: as §1

[18] = system: FAB9; assay: as above; settings: P. falciparum in erythrocytes, SYBR Green DNA, 72 h; series mostly up to 12.8 µM
In short: as §1

[19] = system: JCK; assay: as above; settings: P. falciparum in erythrocytes, SYBR Green DNA, 72 h; series mostly up to 12.8 µM
In short: as §1

[20] = system: PC49; assay: as above; settings: P. falciparum in erythrocytes, SYBR Green DNA, 72 h; series mostly up to 12.8 µM
In short: as §1

[21] = measured here: cell count channel max response
[22] = measured here: lipid channel max response
[23] = at 12.8 µM (top of the series), parasite line A
[24] = at 12.8 µM (top of the series), parasite line B

CN[C@H]1[C@H](O)[C@@H](O[C@@H]2[C@H](O)[C@@H](O[C@H]3OC(CN)=CC[C@H]3N)[C@@H](N)C[C@H]2N)OC[C@@]1(C)O
outcome [1]: inactive
activity change, negative = inhibition [2]: -17.3% (inactive)
outcome [3]: inactive
Potency [4]: > 20.6 µM (inactive)
Potency [5]: > 20.6 µM (inactive)
Potency [6]: inactive
outcome [7]: inactive
activity change, negative = inhibition [8]: 0.656% (inactive)
max response [8, 21]: -1.73%
max response [8, 22]: -0.476%
Potency [9]: inactive
Potency [10]: inactive
outcome [11]: inactive
activity, negative = inhibition [12, 23]: 3.71% (inactive)
activity, negative = inhibition [12, 24]: 6.19% (inactive)
Potency [13]: inactive
Potency [14]: inactive
Potency [15]: inactive
Potency [16]: inactive
Potency [17]: inactive
Potency [18]: inactive
Potency [19]: inactive
Potency [20]: inactive

CC(C)(C)NC[C@H](O)COc1cccc2c1C[C@@H](O)[C@@H](O)C2
outcome [1]: inactive
activity change, negative = inhibition [2]: -3.7% (inactive)
outcome [3]: inactive
Potency [4]: > 20.6 µM (inactive)
Potency [5]: > 20.6 µM (inactive)
outcome [7]: inactive
activity change, negative = inhibition [8]: -2.96% (inactive)
max response [8, 21]: -8.96%
max response [8, 22]: -13.2%
Potency [9]: inactive
Potency [10]: inactive
outcome [11]: inactive
activity, negative = inhibition [12, 23]: 4.79% (inactive)
activity, negative = inhibition [12, 24]: 2.07% (inactive)
Potency [13]: inactive
Potency [14]: inactive
Potency [15]: inactive
Potency [16]: inactive
Potency [17]: inactive
Potency [18]: inactive
Potency [19]: inactive
Potency [20]: inactive

Cc1ccc2c(c1)c1c3n2CCN[C@H]3CCC1
outcome [1]: inactive
activity change, negative = inhibition [2]: -11.2% (inactive)
outcome [3]: inactive
Potency [4]: > 20.6 µM (inactive) and > 46 µM (inactive)
Potency [5]: > 20.6 µM (inactive) and > 46 µM (inactive)
outcome [7]: inactive
activity change, negative = inhibition [8]: -2.69% (inactive)
max response [8, 21]: -5.65%
max response [8, 22]: -6.69%
Potency [9]: inactive
Potency [10]: inactive
activity, negative = inhibition ([12]; at 28.7 µM (top of the series), parasite line A): -1.32% (inactive)
activity, negative = inhibition ([12]; at 28.7 µM (top of the series), parasite line B): 1.18% (inactive)
Potency [13]: inactive
Potency [14]: inactive
Potency [15]: inactive
Potency [16]: inactive
Potency [17]: inactive
Potency [18]: inactive
Potency [19]: inactive
Potency [20]: inactive

CC[C@](C)(CN(C)C)OC(=O)c1ccccc1
outcome [1]: inactive
activity change, negative = inhibition [2]: -26.6% (inactive)
outcome [3]: inactive
Potency [4]: > 20.6 µM (inactive)
Potency [5]: > 20.6 µM (inactive)
Potency [6]: inactive
outcome [7]: inactive
activity change, negative = inhibition [8]: -5.12% (inactive)
max response [8, 21]: -9.58%
max response [8, 22]: -16.2%
Potency [9]: inactive
Potency [10]: inactive
outcome [11]: inactive
activity, negative = inhibition [12, 23]: 5.48% (inactive)
activity, negative = inhibition [12, 24]: 4.88% (inactive)
Potency [13]: inactive
Potency [14]: inactive
Potency [15]: inactive
Potency [16]: inactive
Potency [17]: inactive
Potency [18]: inactive
Potency [19]: inactive
Potency [20]: inactive

Cc1ncc([N+](=O)[O-])n1C[C@H](O)CCl
outcome [1]: inactive
activity change, negative = inhibition [2]: -7.59% (inactive)
outcome [3]: inactive
Potency [4]: > 20.6 µM (inactive)
Potency [5]: > 20.6 µM (inactive)
Potency [6]: inactive
outcome [7]: inactive
activity change, negative = inhibition [8]: -1.27% (inactive)
max response [8, 21]: 8.08%
max response [8, 22]: 6.22%
Potency [9]: inactive
Potency [10]: inactive
outcome [11]: inactive
activity, negative = inhibition [12, 23]: 1% (inactive)
activity, negative = inhibition [12, 24]: 10.5% (inactive)
Potency [13]: inactive
Potency [14]: inactive
Potency [15]: inactive
Potency [16]: inactive
Potency [17]: inactive
Potency [18]: inactive
Potency [19]: inactive
Potency [20]: inactive

CNC[C@H](O)[C@H](O)[C@H](O)[C@H](O)CO
outcome [1]: inactive
outcome [3]: inactive
outcome [7]: inactive
activity change, negative = inhibition [8]: -1.7% (inactive)
max response [8, 21]: -11%
max response [8, 22]: -14.3%
Potency [9]: inactive

c1ccc2c3c([nH]c2c1)[C@@H]1[C@H]2CC[C@H]([C@H]4CCCN[C@H]42)N1CC3
outcome [1]: inactive
outcome [3]: inactive
Potency [4]: > 20.6 µM (inactive)
Potency [5]: > 20.6 µM (inactive)
Potency [6]: inactive
outcome [7]: inactive
activity change, negative = inhibition [8]: -1.37% (inactive)
max response [8, 21]: 0.348%
max response [8, 22]: -3.2%

CN[C@]1(C)[C@H]2CC[C@@H](C2)C1(C)C
outcome [1]: inactive
outcome [3]: inactive
Potency [4]: > 20.6 µM (inactive)
Potency [5]: > 20.6 µM (inactive)
Potency [6]: inactive
outcome [7]: inactive
activity change, negative = inhibition [8]: -3.7% (inactive)
max response [8, 21]: -12.2%
max response [8, 22]: -14.5%

COc1cc2cc3c4cc(OC)c(OC)cc4cc[n+]3c(C)c2cc1OC
outcome [1]: inactive
outcome [3]: inactive
Potency [4]: > 20.6 µM (inactive)
Potency [5]: > 20.6 µM (inactive)
outcome [7]: inactive
activity change, negative = inhibition [8]: 0.187% (inactive)
max response [8, 21]: -9.25%
max response [8, 22]: -9.88%
Potency [9]: inactive

CCN1CCC[C@@H](OC(=O)C(c2ccccc2)c2ccccc2)C1
outcome [1]: inactive
activity change, negative = inhibition [2]: -80.8% (active)
outcome [3]: inactive
Potency [4]: > 20.6 µM (inactive)
Potency [5]: > 20.6 µM (inactive)
Potency [6]: inactive
activity change, negative = inhibition [8]: -6.3% (inactive)
max response [8, 21]: -3.56%
max response [8, 22]: -10.4%
Potency [10]: inactive
outcome [11]: inactive
activity, negative = inhibition [12, 23]: 0.857% (inactive)
activity, negative = inhibition [12, 24]: -1.3% (inactive)
Potency [13]: inactive
Potency [14]: inactive
Potency [15]: inactive
Potency [16]: inactive
Potency [18]: inactive
Potency [19]: inactive

CN[C@H]1[C@@H](O)[C@@H](NC)[C@@H]2O[C@@]3(O)C(=O)C[C@@H](C)O[C@H]3O[C@H]2[C@H]1O
outcome [1]: inactive
activity change, negative = inhibition [2]: -11.9% (inactive)
outcome [3]: inactive
Potency [4]: > 20.6 µM (inactive)
Potency [5]: > 20.6 µM (inactive)
Potency [6]: inactive
outcome [7]: inactive
activity change, negative = inhibition [8]: 0.684% (inactive)
max response [8, 21]: 1.41%
max response [8, 22]: 2.93%
Potency [9]: inactive
Potency [10]: inactive
outcome [11]: inactive
activity, negative = inhibition [12, 23]: -10.3% (inactive)
activity, negative = inhibition [12, 24]: -0.369% (inactive)
Potency [13]: inactive
Potency [14]: inactive
Potency [15]: inactive
Potency [16]: inactive
Potency [17]: inactive
Potency [18]: inactive
Potency [19]: inactive
Potency [20]: inactive
